From PubChem BioAssay
Only some compounds are listed: those with a hit (about 9.8% of all), similar ones and a draw of the others.
HPGD inh – qHTS Assay for Inhibitors of HPGD (15-Hydroxyprostaglandin Dehydrogenase); purified HPGD, NADH fluorescence kinetic, PGE2 substrate; actives 4.3% (n = 150,000); Potency, µM, hits mostly inhibitors
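20 nM HPGD preincubated 15 min at room temperature with compound in 50 mM Tris-HCl pH 8, 0.01% Tween 20. Started with 1 mM NAD+ and 30 uM prostaglandin E2; NADH fluorescence (360/450 nm) read 5 times over 30-s intervals, last minus first.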
HTT cytoprotect – qHTS Multiplex Assay to Identify Dual Action Probes in a Cell Model of Huntington: Cytoprotection (ATP). PC12 HTT-Q103 induced, cytoprotection, ATP luminescence, 40 h. Potency, µM (titrated, usually from 56.4 µM), actives largely listed as activators. actives 0.14% (n = 230,000). AID 1471, 2008; active = well fitted curve in the direction sought with a large enough effect; inconclusive = small, poorly fitted or top-dose-only effect, or another doubt; inactive = no such curve, though single readings can be large; an effect the other way counts as inactive or inconclusive; note: nearly all actives have a fitted effect of over 45% in size
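Rat PC12, Q103 Htt exon1-GFP fusion, ecdysone promoter; tebufenozide inducer 100 nM final; compound titration; qHTS, 1500 cells/well; ATPlite luminescent read.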
HTT aggregate – qHTS Multiplex Assay to Identify Dual Action Probes in a Cell Model of Huntington: Aggregate Formation (GFP). PC12 HttQ103-GFP aggregates, Acumen cytometry, 40 h. Potency, µM (top dose mostly 46.1 µM), most hits filed as inhibitors. actives 1.1% (n = 220,000). AID 1688, 2009; active = well fitted curve in the direction sought with a large enough effect; inconclusive = small, poorly fitted or top-dose-only effect, or another doubt; inactive = no such curve, though single readings can be large; an effect the other way counts as inactive or inconclusive; note: nearly all actives have a fitted effect of over 60% in size
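Inducible Q103 Huntingtin exon 1–GFP PC12 line, 1500 cells/well in phenol red free DMEM with 5% equine and 5% calf serum. Tebufenozide 100 nM induced expression; compounds titrated; aggregates quantified by cytometry.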
JMJD2E inh – qHTS Assay for Inhibitors of Human Jumonji Domain Containing 2E (JMJD2E); JMJD2E catalytic domain, FDH-coupled NADH fluorescence (FDH is formaldehyde dehydrogenase); AID 2147, 2009; actives 1.6% (n = 230,000); Lysine-specific demethylase 4E (Homo sapiens), B2RXH2; Potency, µM (doses to about 57.1 µM), usual class: inhibitors; note: nearly all actives have a fitted effect of over 50% in size
CBFb-RUNX1 inh – qHTS Assay for Compounds Blocking the Interaction Between CBF-beta and RUNX1 for the Treatment of Acute Myeloid Leukemia | Runt-related transcription factor 1 (Homo sapiens) + Core-binding factor subunit beta … | AlphaScreen CBFb-His/RUNX1-biotin binding, biochemical | Potency, µM (top dose mostly 59.8 µM), hits mostly inhibitors | 230,000 tested, under 10 active | AID 1477, 2009; active = well fitted curve in the direction sought with a large enough effect; inconclusive = small, poorly fitted or top-dose-only effect, or another doubt; inactive = no such curve, though single readings can be large; an effect the other way counts as inactive or inconclusive
Target sequence (Q01196 whole entry, looked up): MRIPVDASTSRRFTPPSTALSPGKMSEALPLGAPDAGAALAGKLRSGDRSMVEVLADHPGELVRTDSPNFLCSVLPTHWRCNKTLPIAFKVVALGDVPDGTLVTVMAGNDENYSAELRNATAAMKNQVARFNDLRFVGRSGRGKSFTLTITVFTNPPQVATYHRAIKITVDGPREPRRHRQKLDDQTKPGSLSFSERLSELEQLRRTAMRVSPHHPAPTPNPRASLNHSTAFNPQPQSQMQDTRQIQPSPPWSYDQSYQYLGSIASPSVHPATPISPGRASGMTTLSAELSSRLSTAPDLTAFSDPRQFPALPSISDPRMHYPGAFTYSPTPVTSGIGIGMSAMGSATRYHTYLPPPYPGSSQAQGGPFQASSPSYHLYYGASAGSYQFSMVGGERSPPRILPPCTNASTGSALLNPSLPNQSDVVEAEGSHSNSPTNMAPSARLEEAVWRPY
Target sequence (Q13951 whole entry, looked up): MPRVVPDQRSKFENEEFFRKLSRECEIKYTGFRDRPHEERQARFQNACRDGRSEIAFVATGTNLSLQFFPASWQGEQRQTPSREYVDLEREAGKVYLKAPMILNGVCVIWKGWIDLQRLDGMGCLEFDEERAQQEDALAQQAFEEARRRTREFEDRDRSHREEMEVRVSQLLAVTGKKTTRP
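Proteins preincubated together for 20 min at RT before compound addition; 15 min later, nickel and streptavidin beads were added and left 90 min prior to AlphaScreen measurement.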
ALDH1A1 inh – qHTS Assay for Inhibitors of Aldehyde Dehydrogenase 1 (ALDH1A1); Aldehyde dehydrogenase 1A1 (Homo sapiens), P00352; Purified ALDH1A1, NADH fluorescence, propionaldehyde substrate; Potency, µM (top dose mostly 75.3 µM), most hits filed as inhibitors; actives 7.3% (n = 220,000); AID 1030, 2008
Of the large screens only hits and unclear results are named; the others gave an inactive call. Unless noted, calls come from the whole dose curve; as a rule, active = well fitted inhibition curve with a large enough effect (not every such curve was filed as active); inconclusive = small, poorly fitted or top-dose-only effect, or another doubt; inactive = no such curve, though single readings can be large or run the other way.

CC1CCCC(CC(=O)O)(CC(=O)O)C1 (stereo unspecified)	none (no result: HPGD inh)
Cc1ccc(O)c(N=Cc2sc3ccccc3c2Cl)c1	HTT aggregate inconclusive, JMJD2E inh 25µM, ALDH1A1 inh inconclusive
COc1ccc(C)cc1NC(=O)C(OC(=O)c1ccc([N+](=O)[O-])o1)c1ccccc1 (stereo unspecified)	ALDH1A1 inh 18µM
CCNC(=O)COC(=O)C1CCC(=O)N(c2ccc(OC)cc2)C1c1ccc(OC)cc1 (stereo unspecified)	ALDH1A1 inh 8.91µM
CCN1CCN(c2ccc([N+](=O)[O-])c(Sc3nc4ccccc4[nH]3)c2)CC1	none (no result: HPGD inh)
Cc1cccc(-n2nnnc2SCC(=O)Nc2cccc(S(N)(=O)=O)c2)c1	ALDH1A1 inh 7.9µM (no result: HPGD inh)
O=C(CSc1nnnn1-c1ccccc1)Nc1ccc(Cl)cn1	ALDH1A1 inh 2.2µM
COc1ccc(NC(=O)c2nc(C)n(-c3ccc([N+](=O)[O-])cc3)n2)cc1	ALDH1A1 inh inconclusive (no result: HPGD inh)
Cc1cc(C2=NNC(=Nc3ccc(S(=O)(=O)N4CCOCC4)cc3)SC2)c(C)n1C	JMJD2E inh 8.9µM (no result: HPGD inh, ALDH1A1 inh)
O=C(CN1CCN(c2ncccn2)CC1)Nc1ccccc1-n1cccc1	HTT aggregate inconclusive, JMJD2E inh inconclusive, ALDH1A1 inh 14µM
COC(=O)c1ccc(N/C(C)=C/C(=O)c2ccc(C)o2)cc1	HTT aggregate 4µM
CCCCCCOc1ccc(N2C(=O)CC(N(CCc3ccc(S(N)(=O)=O)cc3)C(C)=O)C2=O)cc1 (stereo unspecified)	none (no result: HPGD inh, HTT cytoprotect, HTT aggregate)
c1cc(-n2nnc3cnccc32)ccn1	none (no result: HPGD inh, ALDH1A1 inh)
CC1CN(CCc2ccccc2)c2nc3c(c(=O)[nH]c(=O)n3C)n2C1 (stereo unspecified)	none
CCOc1ccccc1Nc1nnc(SCC(=O)Nc2nc(-c3ccc(OC)cc3)cs2)s1	ALDH1A1 inh 25µM (no result: HPGD inh)
CCOc1ccc(-n2c(=O)c3sccc3n(CC(=O)NCCc3ccc(OC)c(OC)c3)c2=O)cc1	none (no result: HPGD inh)
O=[N+]([O-])c1ccc(NCCNCCOc2nonc2-c2ccccc2)c([N+](=O)[O-])c1	ALDH1A1 inh inconclusive (no result: HPGD inh, HTT cytoprotect)
CC(C)c1ccc(C2CC(=O)N3CN(C)CSC3=C2C#N)cc1 (stereo unspecified)	HPGD inh 14.1µM, ALDH1A1 inh 3.55µM
Cc1cc(C)c(C#N)c(SCC(=O)c2ccccc2)n1	ALDH1A1 inh 22µM (no result: HPGD inh)
COc1ccccc1COC(=O)N/C=C/c1ccco1	HTT aggregate inconclusive, ALDH1A1 inh inconclusive (no result: HPGD inh, HTT cytoprotect)
Cc1cc(OCC(=O)c2cccc(C(F)(F)F)c2)n2cnnc2n1	none (no result: HPGD inh, ALDH1A1 inh)
CCC(=O)[C@@]1(O)C(=O)N2C(=C3C(=O)OCCC31)N(Cc1ccccc1)C(C)=C(C(=O)OC)C2c1ccccc1 (stereo partly specified)	none (no result: HPGD inh, HTT aggregate, JMJD2E inh)
O=C(O)c1cc(NN=Nc2ccc(Br)cc2)cc([N+](=O)[O-])c1	JMJD2E inh inconclusive, ALDH1A1 inh 6.3µM (no result: HPGD inh)
COc1ccc(-n2cccc2/C=C/[N+](=O)[O-])cc1	HPGD inh 35µM, HTT aggregate inconclusive, JMJD2E inh inconclusive, ALDH1A1 inh inconclusive (no result: HTT cytoprotect)
CCOC(=O)c1nnn(-c2nonc2N)c1CSc1ccccn1	ALDH1A1 inh inconclusive
COC(=O)c1coc(-c2ccc(C)cc2)c1C(=O)OC	ALDH1A1 inh 22µM
Cc1ccc(NCCC(=O)c2cccs2)cc1C	ALDH1A1 inh 1.58µM (no result: HPGD inh)
COC(=O)c1ccc(NC(=O)c2ccccc2)o1	HPGD inh 32µM
Cc1ccc(S(=O)(=O)NC(CC(=O)N2CCc3ccccc32)c2ccco2)cc1 (stereo unspecified)	ALDH1A1 inh 14.1µM
C[C@@]12CCC(=O)C=C1CC[C@H]1C2[C@@H](O)C[C@]2(C)[C@@H]1CC[C@@]2(O)C(=O)CO (stereo partly specified)	none (no result: HTT cytoprotect, HTT aggregate, JMJD2E inh, CBFb-RUNX1 inh)
CCOC(=O)C1=C(N)N(c2cc(S(=O)(=O)N3CCOCC3)ccc2Cl)C(=O)C1	JMJD2E inh inconclusive, ALDH1A1 inh 14µM (no result: HPGD inh)
CCc1nnc(NC(=O)C2CCCO2)s1 (stereo unspecified)	none (no result: HPGD inh)
CCN1C(=O)/C(=C\N(C)C)S/C1=N\S(=O)(=O)c1ccc(C)cc1	ALDH1A1 inh inconclusive (no result: HPGD inh)
CCN1CCCC1CN(Cc1cc2ccc(C)c(C)c2[nH]c1=O)C(=O)Nc1ccccc1OC (stereo unspecified)	JMJD2E inh inconclusive, ALDH1A1 inh 13µM
CCOC(=O)c1c(-c2ccccc2)csc1/N=C/C1C(=O)CCCC1=O	HTT aggregate inconclusive, ALDH1A1 inh 3.55µM (no result: HTT cytoprotect)
COC(=O)c1ccc(C23CC2(C(NP(=O)(c2ccccc2)c2ccccc2)c2ccccc2)C3)cc1 (stereo unspecified)	JMJD2E inh inconclusive, ALDH1A1 inh 32µM (no result: HTT aggregate)
CSc1nnc(NC(=O)c2ccc(C)c(S(=O)(=O)N3CCOCC3)c2)s1	HPGD inh 20µM, JMJD2E inh inconclusive, ALDH1A1 inh inconclusive
CCOC(=O)c1cc2sccc2n1CC(=O)N1CCCc2ccccc21	none
COC(=O)c1[nH]c2ccccc2c1NC(=O)c1c(F)cccc1F	none (no result: HPGD inh, ALDH1A1 inh)
CCCN(CC1CC1)S(=O)(=O)c1ccc(S(N)(=O)=O)cc1	none
CC(Cc1n[nH]c(=S)o1)c1ccccc1 (stereo unspecified)	ALDH1A1 inh 18µM (no result: HPGD inh)
O=C(Nc1ccc2c(c1)OCO2)c1cccs1	HPGD inh 25µM, ALDH1A1 inh inconclusive
CSc1c(CC(=O)Nc2ccccc2)n(Cc2ccccc2)c2ccccc12	none
Cc1cccc(-n2cnc3c(sc4nc(N5CCOCC5)c5c(c43)CCCC5)c2=O)c1	JMJD2E inh inconclusive, ALDH1A1 inh inconclusive (no result: HPGD inh)
COc1c(OC)c2occc2c2oc(=O)ccc12	ALDH1A1 inh inconclusive (no result: HTT aggregate)
COc1ccc(CCNC(=O)c2cc(-c3cccs3)on2)cc1OC	HTT cytoprotect 3.5µM
Nc1c(C(=O)Nc2ccc(S(=O)(=O)N3CCCC3)cc2)sc2nc3cc4c(cc3cc12)CCC4	HTT aggregate 14µM
CN1CCN(c2ccc(NC(=O)c3ccc(-c4cccc([N+](=O)[O-])c4)o3)cc2)CC1	none (no result: HPGD inh)
COC1=CC(=O)C(C(=O)c2ccccc2)=CC1=O	HPGD inh 4.47µM, JMJD2E inh inconclusive, ALDH1A1 inh inconclusive (no result: HTT cytoprotect, HTT aggregate, CBFb-RUNX1 inh)
O=C(COC(=O)C1CC2C=CC1C2)NCCc1ccccc1 (stereo unspecified)	ALDH1A1 inh inconclusive (no result: HPGD inh)
O=C(CSc1nc2ccccc2s1)NC1CCCC1	none (no result: HPGD inh, ALDH1A1 inh)
COC(=O)CSc1nnc(-c2ccco2)n1Cc1ccco1	JMJD2E inh inconclusive, ALDH1A1 inh 14µM
